Screening data from PubChem.
esBAF inh: SWI/SNF esBAF complex inhibition; mouse ES cells, Bmi1-luciferase knock-in reporter, 24 h; 100% = twice the neutral-well signal; reporter increase, % at 12.5 µM; 350,000 compounds, 2% hits; AID 602393; in the data active = activation above about 40%; inconclusive = no clear call, values can overlap the other calls;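 also: 0% = median of the plate's neutral control wells and 100% = double that signal; a rise in the Bmi1 reporter signal indicates esBAF inhibition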
MITF TRPM1 HTS: increases MITF-driven TRPM1 promoter luciferase signal. SK-MEL-5 TRPM1-promoter luciferase, 24 h; % of positive control, neutral wells = 0. activation, % at 12.5 µM. 300,000 compounds, 0.75% hits;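 active = mean activation of at least 80% with every replicate also reaching 80%; inconclusive = mean reaches 80% but some replicate falls short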;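 also: 0% = neutral control wells and 100% = parthenolide positive control wells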
Rtt109 Vps75: inhibitors of Candida albicans Rtt109/Vps75 histone acetyltransferase | Q5AAJ8 | purified Rtt109/Vps75, ThioGlo CoA-SH fluorescence, 4 h | inhibition, % at 34.9 µM | 330,000 compounds, 0.16% hits | AID 540336;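 active = inhibition of at least 50% in every replicate; inconclusive = best replicate reaches 50% inhibition but some replicates fall short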
Target sequence (Q5AAJ8 whole entry, looked up): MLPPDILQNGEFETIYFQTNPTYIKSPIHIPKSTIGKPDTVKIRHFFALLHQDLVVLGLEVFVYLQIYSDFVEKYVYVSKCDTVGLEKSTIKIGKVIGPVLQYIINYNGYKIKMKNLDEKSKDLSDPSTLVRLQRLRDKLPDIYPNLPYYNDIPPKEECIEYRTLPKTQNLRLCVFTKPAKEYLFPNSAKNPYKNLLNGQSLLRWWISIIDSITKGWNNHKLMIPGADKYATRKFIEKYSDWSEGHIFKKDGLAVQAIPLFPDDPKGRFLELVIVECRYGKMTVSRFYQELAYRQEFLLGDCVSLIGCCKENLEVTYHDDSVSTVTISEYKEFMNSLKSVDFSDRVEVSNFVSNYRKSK
Wnt bcat act: activators of Wnt/beta-catenin signaling. Wnt/beta-catenin reporter cell assay, activator, plate reader. activation, % at 9.35 µM. AID 743398. 300,000 compounds, 1.2% hits; in the data active = activation above about 30%, passing the limit was not always enough; inconclusive = no clear call, values can overlap the other calls;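 also: 0% = neutral control wells and 100% = positive control wells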
Statin myotox sup: suppression of simvastatin myotoxicity. C2C12 myotubes + simvastatin, ATP luminescence, 48 h; scaled: DMSO 0, geranylgeraniol control 100. rescue of ATP level, % at 7.49 µM. 330,000 compounds, 0.78% hits;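 active = mean ATP rescue above about 67%, or every replicate alone reaching that limit, limit read from the data, passing the limit was not always enough; inconclusive = no clear call, values can overlap the other calls; inactive = mean under the limit and some replicate under it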;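 also: myotubes were challenged with 10 µM simvastatin during compound exposure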
Active calls of the source: *; ? = inconclusive; . = no result shown. Only some compounds are listed: those with a hit (about 3.1% of all), similar ones and a draw of the others.

SMILES	esBAF inh	MITF TRPM1 HTS	Rtt109 Vps75	Wnt bcat act	Statin myotox sup
O=C(Nc1cccc(F)c1)Nc1ccc(Cl)cn1	32	74	2	14	0
Cc1cccc(NC(=O)c2cc3ccccc3c(=O)o2)n1	10	57	-10	52*	16
Cc1cc(C(=O)Nc2cccc3c2O[C@@H](CN(C)CC2CCCCC2)[C@H](C)CN([C@H](C)CO)C3=O)n(C)n1	-4	.	.	.	-56
C[C@H](CO)N1C[C@H](C)[C@H](CN(C)Cc2ccc(C(=O)Nc3ccccc3N)cc2)Oc2ccc(N(C)C)cc2C1=O	-34	.	.	.	83*
C/C(=N\N=c1/sc2ccccc2n1C)c1ccccn1	?	64	-10	52*	10
COc1ccc(NC(=O)N(C)C[C@H]2Oc3ccc(NS(=O)(=O)c4c(C)noc4C)cc3CC(=O)N([C@H](C)CO)C[C@H]2C)cc1	1	.	.	.	-16
CC(=O)Nc1nnc(SCc2ccc(F)cc2)s1	46*	47	-1	17	13
CCOC(=O)N1CCN(C(=O)Cn2nc(C)c3sc4ccccc4c3c2=O)CC1	-7	-10	0	0	103*
COc1ccc(C(=O)c2ccc(-c3ccc(OC)cc3)nc2)cc1	6	20	5	-1	0
CO[C@H]1CN(C)C(=O)c2cc(NS(=O)(=O)CC(F)(F)F)ccc2OC[C@@H](C)N(CCC(F)(F)F)C[C@@H]1C	2	.	.	.	-9
Cc1ccc(-n2ncc3c(=O)[nH]c(SCC(=O)N4CCOCC4)nc32)cc1	-10	2	5	0	129*
Cc1ccccc1C(=O)Nc1cccc(C(=O)N/N=C/c2ccc3c(c2)OCO3)c1	43*	38	7	1	-4
COc1ccc(-c2cnc3c(c2)C(=O)N([C@@H](C)CO)C[C@H](C)[C@@H](CN(C)S(C)(=O)=O)O3)cc1	1	.	.	.	-2
CCC1CCC(NC(=O)Nc2cccc(OC)c2)CC1 (stereo not given)	83*	?	.	57*	-5
COc1ccc(-c2coc3cc(O)ccc3c2=O)cc1OC	59*	39	2	.	2
Cc1ccc(NC(=O)/C=C/c2ccc3c(c2)OCO3)nc1	.	?	-2	30*	.
O=C(Nc1sc2c(c1C(=O)O)CCCCC2)c1cccs1	.	31	7	12	.
COc1ccc(S(=O)(=O)N[C@@H]2C=C[C@H](CC(=O)N3CCC(Cc4ccccc4)CC3)O[C@@H]2CO)cc1	-13	.	.	.	7
COCCn1c(C)cc(C(=O)CSc2nc3ccccc3o2)c1C	8	24	-3	23	85*
COc1ccc(NC(=O)c2ccc(-c3ccccc3Cl)o2)cc1	30	116*	1	24	5
CCCN(CCC)CCCNC(=O)c1ccc2c(Cl)c3c(nc2c1)CCC3	10	.	3	3	-13
COc1cccc(-c2ccc3c(c2)O[C@@H](CN(C)Cc2ccncc2)[C@@H](C)CN([C@H](C)CO)S3(=O)=O)c1	2	.	.	.	-8
Cc1ccc(OCC(=O)Nc2sc3c(c2C#N)CCC3)cc1	35	111*	26	12	-8
C[C@@H]1CN([C@H](C)CO)C(=O)c2cc(C#CC3(O)CCCC3)cnc2O[C@H]1CN(C)C(=O)C1CCOCC1	-2	.	.	.	11
CC(=O)Nc1cccc(-c2csc(C(O)c3ccccc3)n2)c1 (stereo not given)	49*	.	.	-1	2
SMILES	esBAF inh	MITF TRPM1 HTS	Rtt109 Vps75	Wnt bcat act	Statin myotox sup
O=C(CNC(=O)c1ccccc1)OC1CCCCC1	.	47	7	47*	.
O=C(O)c1c2c(nc3ccccc13)/C(=C/c1ccc(OC(F)F)cc1)CCC2	59*	27	13	9	6
CCS(=O)(=O)Nc1ccc2c(c1)C(=O)N(C)C[C@H](OC)[C@H](C)CN(CC1CCCC1)[C@@H](C)CO2	-7	.	.	.	11
CCN(CC)C(=O)Cn1cc(C(=O)C(=O)Nc2ccc3c(c2)OCCO3)c2ccccc21	60*	82*	16	-1	-3
COc1ccc(CC(=O)Nc2ccc(-c3cn4ccccc4n3)cc2)cc1	31	39	0	.	111*
COc1ccc(NC(=O)Nc2ccc3c(c2)C(=O)N([C@@H](C)CO)C[C@@H](C)[C@H](CN(C)C(=O)CCCN(C)C)OCCCC[C@@H](C)O3)cc1	-7	.	.	.	.
O=C(Nc1ccc(F)c(Cl)c1)c1ccccc1	70*	72	1	?	-2
O=C(Nc1cccc(F)c1)c1ccc(-c2ccccc2Cl)o1	75*	60	-1	.	-11
COc1ccc(CNC(=O)N(C)C[C@@H]2OCc3ccccc3-c3c(n(C)c4ccccc34)C(=O)N([C@H](C)CO)C[C@@H]2C)cc1	46*	.	.	.	9
CN(C)CC#Cc1cccc(-c2nc(C(=O)NCCCN3CCOCC3)cc3c2[C@H](CCO)N(S(=O)C(C)(C)C)C3)c1 (stereo not given in full)	2	.	.	.	.
O=[N+]([O-])c1ccccc1-c1ccc(C(=S)N2CCCC2)o1	44*	14	.	12	24
CO[C@@H]1CN(C)C(=O)c2cc(NC(=O)C3CCC3)ccc2OC[C@H](C)N(C)C[C@@H]1C	-8	.	.	.	0
O=C(C[C@H]1CC[C@H]2[C@@H](COC[C@@H](O)CN2S(=O)(=O)c2ccc(Oc3ccccc3)cc2)O1)NC1CCC1	-9	.	.	.	6
CCC1CCCCN1CCCNC(=O)c1ccc2nc(N3CCCCC3)sc2c1 (stereo not given)	?	?	-1	-1	-7
C=C1CCN(c2ccc(C(=O)NCc3ccc(C)cc3)cc2[N+](=O)[O-])CC1	14	11	0	-3	120*
COc1ccc(-c2cn3cccc(C)c3n2)cc1F	.	92*	-3	33*	.
CCSc1nc2c(c(=O)[nH]c(=O)n2C)n1C	-3	.	-2	-9	-3
O=C1N(c2ccccc2)C[C@@H]2C[C@@H](c3cc4ccccc4o3)N3CCC[C@@]123	.	-39	1	-8	.
O=C(Nc1ccc2c(c1)OCO2)c1cc(-c2cccc(O)c2)on1	43*	115*	-6	21	-4
C#CCOc1c(Br)cc(/C=N\NC(=O)CN2CCOCC2)cc1OCC	-3	15	0	.	103*
C[C@H](O)C#Cc1ccc2c(c1)O[C@@H](CN(C)CC1CCOCC1)[C@H](C)CN([C@H](C)CO)S2(=O)=O	-9	.	.	.	-36
CCOC(=O)c1csc(NC(=O)c2ccc(OCC)cc2)n1	.	-12	10	-4	.
Cc1cc(=O)oc2cc(NC(=O)c3cccc(S(=O)(=O)N(C)C)c3)ccc12	40	139*	9	28	-64
C/C=C/c1ccc2c(c1)O[C@@H](CN(C)C(=O)Cc1ccccc1)[C@H](C)CN([C@H](C)CO)S2(=O)=O	-6	.	.	.	-7
CN1c2ccc(-c3ccccc3F)cc2[C@H]2[C@H](CCN2C(=O)c2ccccn2)[C@@H]1CO	22	.	.	.	45
C[C@@H]1CN([C@H](C)CO)C(=O)Cc2cc(NS(=O)(=O)c3ccc(Cl)cc3)ccc2O[C@H]1CN(C)C	-1	.	.	.	0
O=C(C[C@H]1C=C[C@H](NS(=O)(=O)c2ccccc2)[C@@H](CO)O1)NCc1ccccc1F	3	.	.	.	-4
